{"source": "the supplement of paper PMC12819154", "about": "“High-throughput peptide-centric local stability assay extends protein–ligand identification to membrane proteins, tissues and bacteria” (Nature Structural & Molecular Biology, 2025);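 also: lysate desalted by size exclusion to strip endogenous ATP, peptide intensities built from DIA-NN precursor signals, and peptides missing any value discarded before comparison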"}
{"compound": "Nc1ncnc2c1ncn2[C@@H]1O[C@H](COP(=O)(O)OP(=O)(O)OP(=O)(O)O)[C@@H](O)[C@H]1O [adenosine 5'-triphosphate]", "assay": "log2 fold change of tryptic peptide abundance, ligand vs vehicle (limited proteolysis) (log2 ratio); higher = more trypsin-susceptible (destabilized)", "settings": "ligand concentration: 5 mM; sample: E. coli desalted lysate; replicate design: treated before aliquoting", "description": "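HT-PELSA: desalted E. coli K-12 BW25113 lysate (with 12 mM MgCl2) incubated with 5 mM ATP (pH 7) or water for 30 min at 25 C, then a 4 min trypsin pulse at 22 C. Peptides were quantified by DIA-MS (4 replicates). Value is the peptide log2 fold change (treated/control); negative = stabilized. Scale: negative = ligand-stabilized region.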"}
{"target": "UniProt P25888 (peptide sequence: DLMASAQTGTGK, peptide start residue: 40)", "log2 fold change": -1.66}
{"target": "UniProt P27129 (peptide sequence: DVEPMQEK, peptide start residue: 157)", "log2 fold change": -0.645}
{"target": "UniProt P77737 (peptide sequence: TRCPIAGPECAK, peptide start residue: 302)", "log2 fold change": 2.24}
{"target": "UniProt P08957 (peptide sequence: SRIGQEQLQFYR, peptide start residue: 61)", "log2 fold change": 1.09}
{"target": "UniProt P0A8Y3 (peptide sequence: VVVLSNTNR, peptide start residue: 103)", "log2 fold change": 0.564}
{"target": "UniProt P39325 (peptide sequence: STLYLPDTAKEELEK, peptide start residue: 298)", "log2 fold change": -1.01}
{"target": "UniProt P39208 (peptide sequence: RAGHFMPVALLK, peptide start residue: 119)", "log2 fold change": -1.52}
{"target": "UniProt P76034 (peptide sequence: DAPCEVILLGGVYQKK, peptide start residue: 127)", "log2 fold change": -0.81}
{"target": "UniProt P08400 (peptide sequence: FSFVIPER, peptide start residue: 417)", "log2 fold change": 2.08}
{"target": "UniProt P37774 (peptide sequence: TMVIVTHEMSFAR, peptide start residue: 196)", "log2 fold change": 1.7}
{"target": "UniProt P23894 (peptide sequence: SVGGEVIEQPR, peptide start residue: 61)", "log2 fold change": 2.55}
{"target": "UniProt P0C0T5 (peptide sequence: WTSAQLLRPQALDLVSR, peptide start residue: 130)", "log2 fold change": 0.388}
{"target": "UniProt Q46861 (peptide sequence: EALPGWSGVDSTRLDTPGK, peptide start residue: 229)", "log2 fold change": 0.959}
{"target": "UniProt P07395 (peptide sequence: GKGVAEGYK, peptide start residue: 746)", "log2 fold change": -0.76}
{"target": "UniProt P37005 (peptide sequence: IVDSQAHLEPATR, peptide start residue: 33)", "log2 fold change": -0.548}
{"target": "UniProt P25524 (peptide sequence: EYGVESLHK, peptide start residue: 192)", "log2 fold change": -0.706}
{"target": "UniProt P0ADZ7 (peptide sequence: DFVAAVLPK, peptide start residue: 96)", "log2 fold change": -0.282}
{"target": "UniProt P0ADV7 (peptide sequence: LKNEQPQIR, peptide start residue: 42)", "log2 fold change": 0.525}
{"target": "UniProt P00914 (peptide sequence: LSASLATGGLSPR, peptide start residue: 238)", "log2 fold change": -0.871}
{"target": "UniProt P52061 (peptide sequence: FHCVLVYLR, peptide start residue: 118)", "log2 fold change": -0.642}
{"target": "UniProt P39161 (peptide sequence: QILAALIK, peptide start residue: 203)", "log2 fold change": 0.746}
{"target": "UniProt P13518 (peptide sequence: LYQKPAVTR, peptide start residue: 414)", "log2 fold change": 0.793}
{"target": "UniProt P33602 (peptide sequence: IAPYYHLFGSDELSQR, peptide start residue: 812)", "log2 fold change": 0.28}
{"target": "UniProt P0AFU8 (peptide sequence: FSDEIGGHLMSGHIMTTAEVAK, peptide start residue: 90)", "log2 fold change": 0.559}
{"target": "UniProt P77399 (peptide sequence: TQGNYPATER, peptide start residue: 240)", "log2 fold change": -0.418}
{"target": "UniProt P08390 (peptide sequence: AVDALAGQSAK, peptide start residue: 168)", "log2 fold change": 0.237}
{"target": "UniProt P76403 (peptide sequence: SFYYCARTAQVYRK, peptide start residue: 294)", "log2 fold change": -0.632}
{"target": "UniProt P76043 (peptide sequence: ACSEPNPDYPR, peptide start residue: 284)", "log2 fold change": -1.41}
